Source: PubChem BioAssay AID1851 (National Center for Advancing Translational Sciences (NCATS), 2009)
Values joined by “and” are separate entries in the source; they are usually repeats but may differ in a detail not shown here. Equal values may be shown once. Among all 16,000 compounds or so, about 5,100 (32%) were called active. Inconclusive results (about 25%) are left out. The list shows a part of the results. Values without a mark were called inactive. Calls follow the shape of the dose curve; as a rule, active = well fitted curve in the direction sought with a large enough effect; inconclusive = small, poorly fitted or top-dose-only effect, or effect the other way; inactive = no such curve, though single readings can be large or run the other way.
% is scaled to controls: 0 for no effect and ±100 for the full control effect.

The molecules below were run against Cytochrome P450 3A4 (Homo sapiens) (UniProt P08684) (assay: Cytochrome panel assay with activity outcomes). Conditions: recombinant CYP, pro-luciferin dealkylation, luminescence, p450-cyp3a4; series mostly up to 57.1 µM.
Cytochrome P450 3A4 (Homo sapiens), sequence (P08684 whole entry, looked up): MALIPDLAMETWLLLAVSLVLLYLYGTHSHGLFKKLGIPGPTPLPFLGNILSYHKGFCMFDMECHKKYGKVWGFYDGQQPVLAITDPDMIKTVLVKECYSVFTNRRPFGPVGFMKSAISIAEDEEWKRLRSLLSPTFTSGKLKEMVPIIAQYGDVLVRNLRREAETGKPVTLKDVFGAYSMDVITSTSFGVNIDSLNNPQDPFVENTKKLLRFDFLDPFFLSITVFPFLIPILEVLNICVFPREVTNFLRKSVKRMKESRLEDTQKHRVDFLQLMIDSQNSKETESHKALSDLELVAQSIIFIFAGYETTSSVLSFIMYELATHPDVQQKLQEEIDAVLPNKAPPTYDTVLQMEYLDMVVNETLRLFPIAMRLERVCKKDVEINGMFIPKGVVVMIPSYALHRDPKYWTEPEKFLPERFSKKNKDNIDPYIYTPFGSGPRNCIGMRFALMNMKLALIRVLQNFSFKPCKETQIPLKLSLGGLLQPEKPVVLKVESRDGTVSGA
In the case of `CCC1(C)CC(=O)NC(=O)C1`, the activity, negative = inhibition is reported as “inactive”. With `COc1cc(-c2ccc(=O)[nH]n2)ccc1OC(F)F` the activity, negative = inhibition was “inactive”. With `CC(C)CC(=O)C[C@H](O)C(Cl)(Cl)Cl` the activity, negative = inhibition was 1.61% [at 11.4 µM]. Work on `CCOc1ccc(C2C(C#N)=C(N)Oc3c2c(=O)oc2ccccc32)cc1` (stereo not given) yielded an activity, negative = inhibition of -8.38% [at 2.29 µM]. `C[N+](C)(C)CC(=O)O` was tested, and the activity, negative = inhibition was “inactive”. In the case of `CNC(=S)NC1CC2CCCC(C1)N2CC(C)C` (stereo not given), the activity, negative = inhibition is reported as “inactive”. `CCN1C[C@]2(COC(=O)c3ccccc3N3C(=O)C[C@H](C)C3=O)CC[C@H](OC)[C@@]34[C@@H]5C[C@H]6[C@H](OC)[C@H]5[C@](O)(C[C@@H]6OC)[C@@](O)([C@@H](OC)[C@@H]23)[C@@H]14` was tested, and the activity, negative = inhibition was “inactive”. In the case of `CN1C2C=C3C(C#N)=C(N)C(C#N)(C#N)[C@H](c4c(F)cccc4F)[C@H]3C1CC2` (stereo not given in full), the AC50 is reported as 4.47 µM (active). In the case of `C=CCN1C(=O)c2ccccc2Sc2ccc(C(=O)N3CCC4(CC3)OCCO4)cc21`, the AC50 is reported as 3.98 µM (active). Molecule `CCNC(=S)NC1CC2CCCC(C1)N2Cc1ccco1` (stereo not given) has an activity, negative = inhibition of -6.93% [at 2.29 µM]. For `CN(C)CS/C(N)=N/[C@H](O)C(Cl)(Cl)Cl`, the activity, negative = inhibition was -7.61% [at 11.4 µM]. With `CNCCCc1ccccc1` the activity, negative = inhibition was “inactive”. In the case of `CN(C)C(=O)Oc1cccc([N+](C)(C)C)c1`, the activity, negative = inhibition is reported as “inactive”. `C[N+]1([O-])[C@@H]2CC(OC(=O)[C@@H](CO)c3ccccc3)C[C@@H]1[C@H]1O[C@H]12` (stereo not given in full) was tested, and the activity, negative = inhibition was “inactive”. In the case of `CCn1cc(C(=O)O)c(=O)c2cc3c(cc21)OCO3`, the activity, negative = inhibition is reported as “inactive”. With `C[C@H](N)[C@H](O)c1ccc(O)c(O)c1` the activity, negative = inhibition was “inactive”. With `CCN1CCC2(CC1)NC(CO)(CO)CO2` the activity, negative = inhibition was “inactive”. In the case of `CCCCCCCCCCCCCC(=O)O[C@H]1[C@@H](C)[C@@]2(O)[C@@H](C=C(CO)C[C@]3(O)C(=O)C(C)=C[C@@H]23)C2C(C)(C)[C@]21OC(C)=O` (stereo not given in full), the AC50 is reported as 25.1 µM (active). `CN1CCN(c2cc(N3CCCC3)c([N+](=O)[O-])cc2F)CC1` was tested, and the activity, negative = inhibition was “inactive”. For `Nc1ncnc2c1ncn2[C@@H]1O[C@@H](COP(=O)(O)CP(=O)(O)OP(=O)(O)O)[C@H](O)[C@@H]1O`, the activity, negative = inhibition was “inactive”. `Cc1ccc(S(=O)(=O)O[C@H]2CN3CCC2CC3)cc1` gave an activity, negative = inhibition of -7.01% [at 11.4 µM]. `O=C(Cc1ccc(Cl)c(Cl)c1)N1CCCC[C@H]1CN1CCCC1` was tested, and the AC50 was 15.8 µM (active) and 7.94 µM (active). In the case of `C[C@@H]1O[C@H](O[C@H]2C[C@@H](O)[C@@]3(CO)[C@H]4[C@@H](O)C[C@]5(C)[C@@H](C6=CC(=O)OC6)CC[C@]5(O)[C@H]4CC[C@]3(O)C2)[C@@H](O)[C@H](O)[C@@H]1O`, the activity, negative = inhibition is reported as “inactive”. For `C=C(C)[C@H]1CN[C@H](C(=O)O)[C@@H]1CC(=O)O`, the activity, negative = inhibition was “inactive”. In the case of `COc1ccc2[nH]cc(C3=CCNCC3)c2c1`, the AC50 is reported as 1.26 µM (active). `CN1[C@@H](CC(=O)c2ccccc2)CCC[C@@H]1C[C@@H](O)c1ccccc1` was tested, and the activity, negative = inhibition was “inactive”. With `NC(=O)CN1CCCC1=O` the activity, negative = inhibition was “inactive”. In the case of `CC(=O)O[C@@H]1CN2CCC1CC2`, the activity, negative = inhibition is reported as “inactive”. `CC(=O)OCC1=C(C(=O)[O-])N2C(=O)[C@@H](NC(=O)CCC[C@@H](N)C(=O)[O-])[C@@H]2SC1.[Zn+2]` was tested, and the activity, negative = inhibition was “inactive”. For `CN1[C@@H](C[C@@H](O)c2ccccc2)CCC[C@@H]1C[C@H](O)c1ccccc1`, the activity, negative = inhibition was “inactive”. In the case of `C[N+](C)(C)[C@H](Cc1c[nH]c(=S)[nH]1)C(=O)O`, the activity, negative = inhibition is reported as -1.29% [at 11.4 µM]. In the case of `O=C(C1CC(=O)N(C2CCCC2)C1)N1CCC2(CC1)OCCO2` (stereo not given), the activity, negative = inhibition is reported as “inactive”. For `CCC1(CC)C(=O)C=CNC1=O`, the activity, negative = inhibition was “inactive”. With `N#C/C(=C\c1ccc(O)c(O)c1)C(=O)NCCCNC(=O)/C(C#N)=C/c1ccc(O)c(O)c1` the AC50 was 2 µM (active). `COc1ccn(C)c(=O)c1C#N` gave an activity, negative = inhibition of -6.41% [at 25.6 µM]. `COC1=C(C)C(=O)c2c(c(COC(N)=O)c3n2C[C@@H]2[C@@H]3N2C)C1=O` (stereo not given in full) showed an activity, negative = inhibition of -20.6% [at 11.4 µM]. In the case of `Cc1ccc(OP(=O)(Oc2ccc(C)cc2)N2C=Cc3ccccc3[C@H]2C#N)cc1`, the AC50 is reported as 2.51 µM (active). With `c1csc(CN2CCCC3(CCNCC3)C2)n1` the activity, negative = inhibition was “inactive”. `CC[C@@]1(O)C(=O)OCc2c1cc1n(c2=O)Cc2cc3c(NC(=O)CN)cccc3nc2-1` was tested, and the activity, negative = inhibition was 0.232% [at 11.4 µM]. `NCC1(CC(=O)O)CCCCC1` was tested, and the activity, negative = inhibition was “inactive”. `CCCN(CCC)C1Cc2cc(OC)c(OC)cc2C1` was tested, and the activity, negative = inhibition was “inactive”. `CN1CCCC2(CCN(C(=O)c3ccncc3)CC2)C1` was tested, and the activity, negative = inhibition was “inactive”. In the case of `Cc1noc(C)c1C(=O)N1CCC2(CCCN(CC(C)C)C2)CC1`, the activity, negative = inhibition is reported as “inactive”. With `CN1CCc2cccc(Cl)c2CC1` the activity, negative = inhibition was “inactive”. `CCN1C[C@]2(C)CC[C@H](O)[C@@]34[C@@H]5CC6[C@@H](OC)C[C@@](O)([C@@H]5[C@@H]6O)[C@H](C[C@@H]23)[C@H]14` showed an activity, negative = inhibition of -7.01% [at 25.6 µM]. In the case of `O=[N+]([O-])O[C@H]1CO[C@H]2[C@H]1OC[C@@H]2O[N+](=O)[O-]`, the activity, negative = inhibition is reported as “inactive”. In the case of `Nc1nnnn1CCO`, the activity, negative = inhibition is reported as -6.3% [at 11.4 µM]. For `C[C@@H]1[C@H]2C=C[C@@H]1[C@@H](c1c3ccc(=O)c(O)c-3oc3c(O)c(O)ccc13)[C@@H]2C(=O)O`, the activity, negative = inhibition was -0.366% [at 11.4 µM]. `Cn1c(O)c(C(c2ccccn2)c2c(O)n(C)c(=S)n(C)c2=O)c(=O)n(C)c1=S` was tested, and the AC50 was 0.794 µM (active). For `NCCCNCCSP(=O)(O)O`, the activity, negative = inhibition was “inactive”. With `CCN1C[C@]2(C)CC[C@@H](O)[C@]34[C@@H]5CC6[C@@H](OC)C[C@@](O)([C@H]5[C@@H]6O)[C@@H](C[C@@H]23)[C@H]14` the activity, negative = inhibition was “inactive”. For `O=C(Nc1ccccc1)N1CCCC2(CCN(C(=O)Oc3ccccc3)CC2)C1`, the AC50 was 15.8 µM (active). In the case of `Cc1sc2c(c1C)C(c1ccc(C(C)(C)C)cc1)=NCC(=O)N2CC(=O)Nc1nccs1`, the AC50 is reported as 7.94 µM (active). `CSC([N-]/N=C/c1cccc(C)n1)=[S]=[Cu].CS[C@H]([S-])[N-]/N=C/c1cccc(C)n1` was tested, and the AC50 was 3.98 µM (active). With `CCOC(=O)C1=C(C)OC(N)=C(C#N)C12C(=O)N(C)c1ccccc12` (stereo not given) the AC50 was 6.31 µM (active). `CC[N+](CC)(CCNC(=O)C(=O)NCC[N+](CC)(CC)Cc1ccccc1Cl)Cc1ccccc1Cl` was tested, and the activity, negative = inhibition was “inactive”. `CCNC(=O)[C@@H]1O[C@@H](n2cnc3c(N)ncnc32)[C@H](O)[C@H]1O` was tested, and the activity, negative = inhibition was “inactive”. For `COc1ccc2[nH]cc(CCN(C)C)c2c1`, the activity, negative = inhibition was “inactive”. With `C[C@]12CC[C@@H]3C(=CCc4cc(O)ccc43)[C@@H]1CCC2=O` the AC50 was 10 µM (active). For `c1cncc([C@@H]2CCCCN2)c1`, the activity, negative = inhibition was “inactive”. `CO[C@@H]([CH2][Hg])CN1C(=O)c2ccccc2S1(=O)=O.Cn1c(=O)c2nc[nH]c2n(C)c1=O` gave an activity, negative = inhibition of 2.75% [at 11.4 µM]. With `Nc1ccc(CCN2CCN(c3cccc(C(F)(F)F)c3)CC2)cc1` the AC50 was 7.94 µM (active). In the case of `N[C@H](CCCCCP(=O)(O)O)C(=O)O`, the activity, negative = inhibition is reported as “inactive”. For `COc1ccccc1N1CCNCC1`, the activity, negative = inhibition was “inactive”. `CC(C)CNCCc1ccccn1` was tested, and the activity, negative = inhibition was -8.38% [at 11.4 µM]. `NN=C(N)N` was tested, and the activity, negative = inhibition was “inactive”. With `C[C@H](N)Cc1c[nH]c2ccc(O)cc12` the activity, negative = inhibition was “inactive”. `Cc1nc2ccccc2c(=O)n1-n1cnnc1` was tested, and the activity, negative = inhibition was “inactive”. `Cc1cccc(N2C(=O)NC(=O)/C(=C\c3cnn(-c4ccccc4)c3)C2=O)c1` gave an activity, negative = inhibition of 8.31% [at 2.29 µM]. `C=CCn1c(O)c(C(CC)=NC2CC2)c(=O)[nH]c1=O` showed an activity, negative = inhibition of -14.9% [at 2.29 µM]. `CCCN(CCC)[C@H]1CCc2c(F)ccc(O)c2C1` was tested, and the activity, negative = inhibition was “inactive”. `COC(=O)Nc1nc2ccc(C(=O)c3cccs3)cc2[nH]1` gave an activity, negative = inhibition of -9.88% [at 25.6 µM]. For `CC[C@H](C)C(=O)O[C@@H]1[C@H](O)[C@@H]2[C@H](CN3C[C@@H](C)CC[C@@H]3[C@@]2(C)O)[C@@H]2C[C@@]34O[C@@]5(O)[C@@H](OC(=O)[C@](C)(O)CC)CC[C@@]3(C)[C@H]5[C@H](OC(C)=O)[C@@H](OC(C)=O)[C@H]4[C@]12O`, the activity, negative = inhibition was “inactive”. For `CC[C@H](Oc1ccc(Cl)cc1)C(=O)OC1C[C@H]2CC[C@@H](C1)N2C` (stereo not given in full), the activity, negative = inhibition was “inactive”. With `O=c1ccc2[nH]cc(C3=CCNCC3)c2[nH]1` the activity, negative = inhibition was “inactive”. With `N[C@@H](Cn1ccc(=O)n(Cc2ccc(C(=O)O)cc2)c1=O)C(=O)O` the activity, negative = inhibition was “inactive”. For `CC1(C)N(O)C(c2ccc(C(=O)O)cc2)=[N+]([O-])C1(C)C`, the activity, negative = inhibition was “inactive”. In the case of `C[C@H](N)[C@@H](O)c1ccccc1`, the activity, negative = inhibition is reported as “inactive”. For `c1csc(CN2CC[C@@]3(CCCNC3)C2)n1`, the activity, negative = inhibition was “inactive”. In the case of `CCCN1CCC[C@@H]2Cc3[nH]ncc3C[C@H]21`, the activity, negative = inhibition is reported as “inactive”. With `NCCP(=O)(O)O` the activity, negative = inhibition was -6.9% [at 11.4 µM]. `CN1CCN(C(=O)O[C@@H]2c3nccnc3C(=O)N2c2ccc(Cl)cn2)CC1` was tested, and the activity, negative = inhibition was “inactive”. In the case of `O=c1c2ccccc2nc(N2CCCC2)n1-c1ccc(Cl)cc1`, the AC50 is reported as 12.6 µM (active). With `CCOC(C(=O)OCCCN(CC)CC)(c1ccccc1)c1ccccc1` the AC50 was 0.708 µM (active). For `COc1ccc2c(c1)CCC1C2CC[C@]2(C)[C@H](NCCCCCCN3C(=O)C=CC3=O)CC[C@@H]12` (stereo not given in full), the activity, negative = inhibition was “inactive”. With `Nc1nc(N)c(Cn2ccnc2)c(=O)[nH]1` the activity, negative = inhibition was -3.48% [at 11.4 µM]. `CN1[C@H]2CC(=O)C[C@@H]1[C@@H](O)C2` was tested, and the activity, negative = inhibition was “inactive”. For `Cn1cnc(CCN)c1`, the activity, negative = inhibition was “inactive”. `COc1cc2c3cc1Oc1c(O)c(OC)cc4c1[C@@H](Cc1ccc(cc1)Oc1cc(ccc1O)C[C@H]3N(C)CC2)N(C)CC4` showed an activity, negative = inhibition of -12.1% [at 11.4 µM]. In the case of `CC(C)N[C@@H](C)Cc1ccc(I)cc1`, the activity, negative = inhibition is reported as “inactive”.
